In the supplement of paper PMC9694430:

Legend:
Experiment in all cases: thermal shift delta Tm vs DMSO control; higher = stronger stabilization (binding)
Details in all cases: 12.5 µM; protein concentration 2 µM
[1] = test system: LOC_OS02G45750-cb003
Outline: (§1)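 Rice kinase domain constructs were expressed in E. coli, purified, and tested by differential scanning fluorimetry with compound added in DMSO. Each well of a 96-well plate held 19.5 μl of 2 μM kinase in 100 mM potassium phosphate pH 7.5, 150 mM NaCl, 10% glycerol and 5 × SYPRO Orange, and fluorescence was read from 25°C to 95°C at 0.05°C/s. The melting temperature shift is the mean of triplicates, taken against protein with DMSO alone after Boltzmann fitting.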

[2] = test system: LOC_OS02G54510-cb004
Outline: as §1

[3] = test system: LOC_OS03G04050-cb001
Outline: as §1

[4] = test system: LOC_OS03G12390-cb001
Outline: as §1

[5] = test system: LOC_OS03G27990-cb004
Outline: as §1

[6] = test system: LOC_OS03G50450-cb001
Outline: as §1

[7] = test system: LOC_OS03G50810-cb003
Outline: as §1

[8] = test system: LOC_OS04G35114-cb001
Outline: as §1

[9] = test system: T1, LOC_OS04G38480-cb003
T1 sequence (whole entry): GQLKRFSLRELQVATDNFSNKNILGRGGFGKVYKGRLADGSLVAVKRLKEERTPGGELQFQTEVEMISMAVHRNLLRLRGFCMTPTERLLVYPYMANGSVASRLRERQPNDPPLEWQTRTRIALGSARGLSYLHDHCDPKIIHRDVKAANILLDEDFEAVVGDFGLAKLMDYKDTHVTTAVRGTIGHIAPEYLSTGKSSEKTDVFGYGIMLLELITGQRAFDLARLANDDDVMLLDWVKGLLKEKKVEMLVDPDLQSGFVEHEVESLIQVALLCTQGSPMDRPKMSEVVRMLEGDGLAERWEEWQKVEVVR
Outline: as §1

[10] = test system: T2, LOC_OS04G41100-cb001
T2 sequence (whole entry): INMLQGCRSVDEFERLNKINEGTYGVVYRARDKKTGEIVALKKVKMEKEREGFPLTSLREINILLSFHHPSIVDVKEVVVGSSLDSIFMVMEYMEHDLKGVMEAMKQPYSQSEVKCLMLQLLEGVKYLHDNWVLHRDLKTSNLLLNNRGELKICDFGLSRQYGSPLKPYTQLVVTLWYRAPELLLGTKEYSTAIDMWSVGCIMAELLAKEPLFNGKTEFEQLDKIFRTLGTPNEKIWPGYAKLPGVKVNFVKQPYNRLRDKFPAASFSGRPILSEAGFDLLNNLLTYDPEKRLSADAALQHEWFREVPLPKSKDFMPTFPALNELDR
Outline: as §1

[11] = test system: LOC_OS04G57630-cb004
Outline: as §1

[12] = test system: LOC_OS05G07850-cb002
Outline: as §1

[13] = test system: LOC_OS05G16824-cb004
Outline: as §1

[14] = test system: LOC_OS05G28520-cb001
Outline: as §1

[15] = test system: LOC_OS05G30820-cb001
Outline: as §1

[16] = test system: LOC_OS05G43570-cb004
Outline: as §1

[17] = test system: LOC_OS06G16330-cb003
Chain of LOC_OS06G16330-cb003 (as listed by the source): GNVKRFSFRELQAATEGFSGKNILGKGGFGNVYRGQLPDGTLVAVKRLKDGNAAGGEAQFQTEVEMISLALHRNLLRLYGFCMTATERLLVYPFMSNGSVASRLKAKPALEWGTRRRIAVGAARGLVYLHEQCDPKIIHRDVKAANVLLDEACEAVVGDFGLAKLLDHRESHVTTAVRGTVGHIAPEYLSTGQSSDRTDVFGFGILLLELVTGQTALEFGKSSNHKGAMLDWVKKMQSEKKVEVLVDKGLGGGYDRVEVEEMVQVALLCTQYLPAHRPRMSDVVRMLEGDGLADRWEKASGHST
Outline: as §1

[18] = test system: T3, LOC_OS06G22820-cb001
T3 sequence (whole entry): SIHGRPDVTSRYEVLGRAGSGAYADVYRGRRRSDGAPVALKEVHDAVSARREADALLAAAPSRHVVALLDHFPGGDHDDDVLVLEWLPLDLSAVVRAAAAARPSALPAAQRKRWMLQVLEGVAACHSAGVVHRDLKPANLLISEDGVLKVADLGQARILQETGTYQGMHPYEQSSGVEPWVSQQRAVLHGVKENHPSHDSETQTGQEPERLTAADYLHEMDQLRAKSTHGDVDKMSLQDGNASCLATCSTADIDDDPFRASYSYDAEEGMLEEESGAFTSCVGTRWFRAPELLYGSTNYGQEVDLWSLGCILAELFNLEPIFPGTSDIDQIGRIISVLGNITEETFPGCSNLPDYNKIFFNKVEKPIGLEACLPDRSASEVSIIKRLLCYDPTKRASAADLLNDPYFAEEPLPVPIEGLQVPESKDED
Outline: as §1

[19] = test system: LOC_OS07G06570-cb004
Outline: as §1

[20] = test system: LOC_OS07G07230-cb001
Outline: as §1

| SMILES | thermal shift delta Tm [1] [°C] | thermal shift delta Tm [2] [°C] | thermal shift delta Tm [3] [°C] | thermal shift delta Tm [4] [°C] | thermal shift delta Tm [5] [°C] | thermal shift delta Tm [6] [°C] | thermal shift delta Tm [7] [°C] | thermal shift delta Tm [8] [°C] | thermal shift delta Tm [9] [°C] | thermal shift delta Tm [10] [°C] | thermal shift delta Tm [11] [°C] | thermal shift delta Tm [12] [°C] | thermal shift delta Tm [13] [°C] | thermal shift delta Tm [14] [°C] | thermal shift delta Tm [15] [°C] | thermal shift delta Tm [16] [°C] | thermal shift delta Tm [17] [°C] | thermal shift delta Tm [18] [°C] | thermal shift delta Tm [19] [°C] | thermal shift delta Tm [20] [°C] |
| --- | --- | --- | --- | --- | --- | --- | --- | --- | --- | --- | --- | --- | --- | --- | --- | --- | --- | --- | --- | --- |
| N#Cc1ccc(-c2c(-c3ncn[nH]3)sc(N3CCOCC3)c2C#N)c(F)c1 | 1.03 | 0.27 | 0.35 | 0.25 | 0.22 | 0 | 0.37 | 0.45 | 1.64 | 0.49 | 0.27 | -0.29 | -1.35 | 0.33 | 0.65 | 0.57 | -0.08 | 0.61 | 1.08 | 0.24 |
| C#Cc1cccc(Nc2ncnc3cc(OCCOC)c(OCCOC)cc23)c1 [Erlotinib] | 4.13 | 0.7 | 0.03 | 2.11 | 0.02 | -0.06 | 1.07 | 6.16 | 1.65 | -0.05 | 0.41 | 8.18 | -4.3 | 0.22 | 0.36 | -0.04 | 3.38 | 0.08 | 0.67 | -0.73 |
| O=C1Nc2ccccc2/C1=C1/Nc2ccccc2C1=O [Indirubin] | 2.07 | 0.45 | 0.62 | 0.59 | 0.23 | 0.08 | 1.48 | 3.86 | 0.97 | 0.98 | 0.28 | 5.1 | -2.11 | 0.79 | 1.11 | 0.4 | 0.35 | 0.47 | 1.39 | 0.66 |
| COc1cc(OC)cc(N(CCNC(C)C)c2ccc3ncc(-c4cnn(C)c4)nc3c2)c1 | 1.81 | 2.46 | 0.37 | 0.27 | 0.3 | 0.28 | 0.45 | 0.74 | 2.14 | 0.41 | 0.11 | 3.45 | -0.05 | 0 | 0.18 | 0.08 | 0.79 | 0.32 | 1.94 | 0.52 |
| CC(C)[C@H](CO)Nc1nc(Nc2cccc(Cl)c2)c2ncn(C(C)C)c2n1 [Purvalanol A] | 5.95 | 2.06 | 0.15 | 3.95 | 3.63 | 7.22 | 2.8 | 6.09 | 1.87 | 0.54 | 1.65 | 4.54 | 10.1 | 1.68 | 2.51 | 0.79 | 2.99 | 0.25 | 0.14 | -0.31 |
| CCOc1cc(C(=O)N2CCC(N3CCN(C)CC3)CC2)ccc1Nc1ncc2c(n1)N(C1CCCC1)c1ccccc1C(=O)N2C | 0.51 | -0.24 | 0 | -0.16 | 0.03 | 0.49 | 0.18 | 0.47 | 1.8 | 0.13 | -0.22 | 1.11 | 0.71 | 0.22 | 0.32 | 0.17 | 0.04 | 0.34 | 0.95 | -0.25 |
| CCN(CC)CCNC(=O)c1c(C)[nH]c(/C=C2\C(=O)Nc3ccc(-c4csc(-c5ccccc5)n4)cc32)c1C [Amcasertib (BBI503)] | 0 | 0.74 | 0.42 | 0.16 | 0.77 | 1.61 | 7.41 | 15 | 1.78 | 0.78 | 2.36 | 10.8 | 12.7 | 2.76 | 0.34 | 0 | 6.16 | 0.72 | 1.73 | 0.75 |
| O=C1NC(=O)/C(=C/c2ccc(-c3ccc(F)cc3O)o2)S1 | 2.33 | 0.67 | 1.72 | 5.37 | 1.51 | 3.59 | 2.55 | 4.85 | 4.16 | 1.17 | 1.54 | 6.53 | 3.79 | 1.52 | 1.01 | 2.03 | 3.28 | 2.41 | 1.83 | 0.13 |
| COc1cc(OC)c(C=C2C(=O)Nc3ccccc32)c(OC)c1 | -0.14 | 0.07 | -0.08 | -0.35 | 0.05 | -0.29 | -0.06 | 0.7 | 0.58 | 0.2 | 0.1 | 0.55 | -0.46 | 0.31 | 0.46 | -0.11 | -0.29 | 0.44 | 1.13 | 0.96 |
| N#CC[C@H](C1CCCC1)n1cc(-c2ncnc3[nH]ccc23)cn1 | 0.42 | 1.39 | 0.15 | 2.16 | 0.41 | 0.17 | 0.46 | 0.65 | 1.14 | 0.66 | 0.1 | 6.97 | 1.27 | 0.17 | 0.76 | 1.05 | 3.75 | 0.57 | 1.16 | -0.53 |
| CCN1/C(=C/C(C)=O)Sc2ccc(OC)cc21 | 0.78 | 0.02 | 0.22 | 0.14 | 0.03 | 0.66 | 0.32 | 0.67 | 0.6 | 0.55 | -0.02 | 2.71 | 0.06 | 0.32 | 0.33 | 0.34 | -0.18 | 0.54 | 0.57 | 0.23 |
| O=C1NC(=O)C(=Cc2ccc(-c3ccc(F)cc3)o2)S1 (stereo in doubt) | 0.93 | 0.18 | 0.6 | 0.59 | 0.53 | 0.23 | 0.29 | 1.05 | 0.83 | 0.69 | 0.48 | 1.37 | -3.64 | 0.89 | 0.73 | 1.06 | 0.12 | 0.65 | 0.53 | 0.04 |
